# Results filed as inconclusive are left out. The source made the active and inactive calls. How the source made its calls: active means hit-call score of the fitted dose curve at least 0.9, where 1 is the maximum; inconclusive means response in the unintended direction; inactive means score below 0.9.
# Molecular target: Estrogen receptor (Homo sapiens) (UniProt P03372)
# Assay: OT_ER_ERaERa_1440: Odyssey Thera (OT) 24-hour HEK293T Protein-Complementation Assay for Estrogen Receptor-alpha/-alpha Homodimer (AID 2283349);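 further: hits raise fluorescence above DMSO for agonists and antagonists alike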
# Procedure, shortened: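 HEK293T, stable ERα LBD (aa 310-547) homodimer PCA; 24 h compound exposure; mean fluorescence intensity (nuclear for agonists, nuclear plus cytoplasmic for antagonists) vs vehicle; positive fitting direction, DMSO baseline.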
# Estrogen receptor (Homo sapiens), sequence (P03372 whole entry, looked up, the tested form may be a part): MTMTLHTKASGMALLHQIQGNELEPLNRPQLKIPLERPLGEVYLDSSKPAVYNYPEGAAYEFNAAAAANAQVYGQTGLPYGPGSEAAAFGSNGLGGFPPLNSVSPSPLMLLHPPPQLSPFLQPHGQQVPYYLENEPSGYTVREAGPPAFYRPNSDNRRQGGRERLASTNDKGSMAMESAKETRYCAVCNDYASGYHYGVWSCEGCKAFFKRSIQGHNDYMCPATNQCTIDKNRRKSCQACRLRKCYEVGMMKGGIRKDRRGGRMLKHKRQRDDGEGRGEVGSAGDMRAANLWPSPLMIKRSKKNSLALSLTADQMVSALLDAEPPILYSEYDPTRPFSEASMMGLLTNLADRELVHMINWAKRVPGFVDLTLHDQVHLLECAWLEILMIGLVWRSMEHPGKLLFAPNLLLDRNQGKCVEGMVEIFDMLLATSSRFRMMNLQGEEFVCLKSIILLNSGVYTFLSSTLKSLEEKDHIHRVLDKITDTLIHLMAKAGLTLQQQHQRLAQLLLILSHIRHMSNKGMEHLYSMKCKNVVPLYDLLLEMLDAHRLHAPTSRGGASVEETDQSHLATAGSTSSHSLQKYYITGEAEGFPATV
row,SMILES,outcome
1,BrC1CCC(Br)C(Br)CCC(Br)C(Br)CCC1Br (configuration not stated),inactive
2,CCCCc1ccc(N)cc1,inactive
3,OCCN1CCNCC1,inactive
4,CC(C)(N)CO,inactive
5,CCCCCCCCCCCCCCCC(=O)OC[C@H](O)[C@H]1OC(=O)C(O)=C1O,inactive
6,NCCCN1CCOCC1,inactive
7,OCCOCCOCCOCCO,inactive
8,CCCCCCCCCCCCCC(=O)O,inactive
9,c1ccc(CCCc2ccccn2)cc1,inactive
10,CCCCOCCOCCOCCOCCO,inactive

# Molecular target: Estrogen receptor (Homo sapiens) (UniProt P03372)
# Assay: OT_ER_ERaERa_0480: Odyssey Thera (OT) 8-hour HEK293T Protein-Complementation Assay for Estrogen Receptor-alpha/-alpha Homodimer (AID 2283351);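 further: rise in fluorescence from reassembled reporter fragments on ERα LBD homodimer in nucleus or whole cell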
# Procedure, shortened: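 HEK293T cells stably expressing a PCA pair of ER alpha LBD (residues 310-547) were dosed for 8 hours. The gain in fluorescence intensity, nuclear for agonists and whole-cell for antagonists, was measured by laser scanning cytometry against DMSO vehicle.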
row,SMILES,outcome
1,BrC1CCC(Br)C(Br)CCC(Br)C(Br)CCC1Br (configuration not stated),inactive
2,CCCCc1ccc(N)cc1,inactive
3,OCCN1CCNCC1,inactive
4,CC(C)(N)CO,inactive
5,NCCCN1CCOCC1,inactive
6,CCCCCCCCCCCCCC(=O)O,inactive
7,c1ccc(CCCc2ccccn2)cc1,inactive

# Molecular target: T1, Estrogen receptor (Homo sapiens) + Estrogen receptor beta (Homo sapiens) (UniProt P03372+Q92731)
# T1 sequence (P03372 whole entry, looked up): as the sequence (P03372 whole entry, looked up, the tested form may be a part) above
# T1 sequence (Q92731 whole entry, looked up): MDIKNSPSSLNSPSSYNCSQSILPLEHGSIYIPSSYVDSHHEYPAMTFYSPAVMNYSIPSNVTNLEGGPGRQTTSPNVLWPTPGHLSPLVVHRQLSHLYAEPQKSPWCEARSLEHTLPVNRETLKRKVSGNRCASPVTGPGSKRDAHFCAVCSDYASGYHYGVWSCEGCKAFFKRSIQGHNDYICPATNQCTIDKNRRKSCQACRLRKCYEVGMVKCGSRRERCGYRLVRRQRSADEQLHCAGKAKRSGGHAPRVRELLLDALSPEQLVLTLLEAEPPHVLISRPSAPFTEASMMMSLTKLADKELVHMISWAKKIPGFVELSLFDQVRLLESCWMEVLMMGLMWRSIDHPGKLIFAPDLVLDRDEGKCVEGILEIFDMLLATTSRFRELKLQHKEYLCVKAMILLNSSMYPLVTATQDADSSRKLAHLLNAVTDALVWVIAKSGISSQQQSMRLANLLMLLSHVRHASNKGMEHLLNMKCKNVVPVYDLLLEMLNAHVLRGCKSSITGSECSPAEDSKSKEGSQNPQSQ
# Assay: OT_ER_ERaERb_0480: Odyssey Thera (OT) 8-hour HEK293T Protein-Complementation Assay for Estrogen Receptor-alpha/-beta Heterodimer (AID 2283352)
# Procedure, shortened: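 Human HEK293T cells were treated for 8 hours and receptor heterodimerisation was detected through reconstitution of a fluorescent reporter split between ER-alpha and ER-beta ligand-binding domains. Activity was analysed as gain of signal against DMSO.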
SMILES,AC50,outcome
CCCCc1ccc(N)cc1,50 µM (active),–
OCCN1CCNCC1,–,inactive
CC(C)(N)CO,–,inactive
OCCOCCOCCOCCO,–,inactive
CCCCCCCCCCCCCC(=O)O,–,inactive
c1ccc(CCCc2ccccn2)cc1,–,inactive
CCCCOCCOCCOCCOCCO,–,inactive

# Molecular target: Androgen Receptor/SRC-1 Co-activator, AR (gene 367) (UniProt P10275)
# Sequence (P10275 whole entry, looked up): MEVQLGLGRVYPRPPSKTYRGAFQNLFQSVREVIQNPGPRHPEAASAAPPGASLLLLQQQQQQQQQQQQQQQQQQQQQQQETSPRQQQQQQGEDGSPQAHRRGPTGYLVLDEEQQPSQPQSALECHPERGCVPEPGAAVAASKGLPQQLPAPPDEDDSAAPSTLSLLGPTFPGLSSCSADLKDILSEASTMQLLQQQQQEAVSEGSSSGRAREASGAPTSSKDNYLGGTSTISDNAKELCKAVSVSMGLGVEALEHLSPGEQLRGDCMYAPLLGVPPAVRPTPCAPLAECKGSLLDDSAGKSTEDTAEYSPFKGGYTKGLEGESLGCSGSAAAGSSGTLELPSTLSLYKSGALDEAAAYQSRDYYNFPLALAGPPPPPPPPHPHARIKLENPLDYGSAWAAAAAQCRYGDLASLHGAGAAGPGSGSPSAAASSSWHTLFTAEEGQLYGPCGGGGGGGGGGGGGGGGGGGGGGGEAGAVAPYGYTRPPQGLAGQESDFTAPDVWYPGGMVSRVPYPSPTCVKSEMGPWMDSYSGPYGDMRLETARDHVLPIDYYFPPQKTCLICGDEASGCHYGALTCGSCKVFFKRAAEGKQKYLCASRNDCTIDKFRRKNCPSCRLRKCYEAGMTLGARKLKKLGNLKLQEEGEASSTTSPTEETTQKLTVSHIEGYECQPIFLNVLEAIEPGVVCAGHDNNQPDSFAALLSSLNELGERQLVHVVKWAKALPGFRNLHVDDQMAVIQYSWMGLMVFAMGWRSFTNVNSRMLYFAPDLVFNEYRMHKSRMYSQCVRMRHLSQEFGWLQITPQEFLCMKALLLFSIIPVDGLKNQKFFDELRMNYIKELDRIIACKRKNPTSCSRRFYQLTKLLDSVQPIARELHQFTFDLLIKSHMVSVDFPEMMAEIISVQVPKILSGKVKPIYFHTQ
# Assay: OT_AR_ARSRC1_0960: Odyssey Thera (OT) 16-hour HEK293T Protein-Complementation Assay for Androgen Receptor/SRC-1 Co-activator (AID 2283353);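 further: actives raise the signal above DMSO so potency reflects increased AR and SRC-1 complex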
# Procedure, shortened: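 Endpoint is gain-of-signal N/C fluorescence ratio in the 488 nm channel versus DMSO, from at least 400 cells per image, measured 16 h post-dosing. Cells: HEK293T stably carrying split-Venus AR/SRC-1 complementation constructs.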
SMILES,AC50,outcome
BrC1CCC(Br)C(Br)CCC(Br)C(Br)CCC1Br (configuration not stated),19.6 µM (active),–
CCCCC(CC)COC(=O)/C=C\C(=O)OCC(CC)CCCC (configuration not stated),75.5 µM (active),–
CCCCCCCCCCCCCOS(=O)(=O)O,–,inactive
CCCCC[Si](OCC)(OCC)OCC,–,inactive
CCCCCCCCCCCCCCCC(=O)OC[C@H](O)[C@H]1OC(=O)C(O)=C1O,–,inactive
NCCCN1CCOCC1,–,inactive
O=c1cc(-c2ccccc2)oc2cc(O)cc(O)c12,–,inactive
c1ccc2[nH]ccc2c1,–,inactive
CCN(CC)c1ccc(C(=C2C=CC(=[N+](CC)CC)C=C2)c2ccc(S(=O)(=O)O)cc2S(=O)(=O)[O-])cc1,–,inactive
O=C[C@@H](O)[C@H](O)[C@H](O)CO,–,inactive
CCCOCC(C)O (configuration not stated),–,inactive
COc1ccc(O)cc1,–,inactive
C[Si](O[Si](C)(C)C)O[Si](C)(C)C,–,inactive

# Molecular target: Androgen Receptor/SRC-1 Co-activator, AR (gene 367) (UniProt P10275)
# Assay: OT_AR_ARSRC1_0480: Odyssey Thera (OT) 8-hour HEK293T Protein-Complementation Assay for Androgen Receptor/SRC-1 Co-activator (AID 2283354);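 further: hits raise the complementation signal above DMSO so AC50 marks enhancers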
# Procedure, shortened: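 Reconstituted split-Venus YFP signal from AR–SRC-1 interaction, read by imaging 8 h post-dose in stable HEK293T lines. The 488 nm nucleus-to-cytoplasm ratio (≥400 cells/image) was fitted upward against DMSO.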
row,SMILES,outcome
1,BrC1CCC(Br)C(Br)CCC(Br)C(Br)CCC1Br (configuration not stated),inactive
2,CCCCCCCCCCCCCOS(=O)(=O)O,inactive
3,CCCCC[Si](OCC)(OCC)OCC,inactive
4,CCCCCCCCCCCCCCCC(=O)OC[C@H](O)[C@H]1OC(=O)C(O)=C1O,inactive
5,NCCCN1CCOCC1,inactive
6,O=c1cc(-c2ccccc2)oc2cc(O)cc(O)c12,inactive
7,c1ccc2[nH]ccc2c1,inactive
8,CCN(CC)c1ccc(C(=C2C=CC(=[N+](CC)CC)C=C2)c2ccc(S(=O)(=O)O)cc2S(=O)(=O)[O-])cc1,inactive
9,CCCOCC(C)O (configuration not stated),inactive

# Molecular target: T1, Estrogen receptor (Homo sapiens) + Estrogen receptor beta (Homo sapiens)
# Assay: OT_ER_ERaERb_1440: Odyssey Thera (OT) 24-hour HEK293T Protein-Complementation Assay for Estrogen Receptor-alpha/-beta Homodimer (AID 2283356);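 further: heteromer of ER alpha and ER beta binding domains; hits raise reporter fluorescence and both agonists and antagonists give an increase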
# Procedure, shortened: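 24 h exposure; HEK293T PCA cells with ERα/ERβ LBD fragments; signal rise in nuclear or whole-cell fluorescence over vehicle.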
SMILES,AC50,outcome
BrC1CCC(Br)C(Br)CCC(Br)C(Br)CCC1Br (configuration not stated),60.4 µM (active),–
CCCCc1ccc(N)cc1,39.6 µM (active),–
OCCN1CCNCC1,–,inactive
CC(C)(N)CO,–,inactive
NCCCN1CCOCC1,–,inactive
OCCOCCOCCOCCO,–,inactive
CCCCCCCCCCCCCC(=O)O,–,inactive
c1ccc(CCCc2ccccn2)cc1,–,inactive
CCCCOCCOCCOCCOCCO,–,inactive

# Molecular target: Estrogen receptor beta (Homo sapiens) (UniProt Q92731)
# Sequence (Q92731 whole entry, looked up): as the sequence (Q92731 whole entry, looked up) above
# Assay: OT_ER_ERbERb_0480: Odyssey Thera (OT) 8-hour HEK293T Protein-Complementation Assay for Estrogen Receptor-beta/-beta Homodimer (AID 2283357);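 further: active means signal gain over DMSO baseline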
# Procedure, shortened: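 ER-beta LBD homodimer PCA stably expressed in HEK293T; 8 h compound exposure, then formaldehyde fixation and Draq5 staining. Gain in nuclear/cytoplasmic fluorescence intensity versus DMSO vehicle, read on laser scanning cytometer.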
SMILES,outcome,AC50
BrC1CCC(Br)C(Br)CCC(Br)C(Br)CCC1Br (configuration not stated),inactive,–
CCCCC(CC)COC(=O)/C=C\C(=O)OCC(CC)CCCC (configuration not stated),inactive,–
CCCCc1ccc(N)cc1,inactive,–
OCCN1CCNCC1,inactive,–
Cc1ccc(C(C)C)cc1O,–,63.6 µM (active)
O=C(O)c1ccc([N+](=O)[O-])cc1,inactive,–
CCCCCCCCCCCCCOS(=O)(=O)O,inactive,–
CC(C)(N)CO,inactive,–
CCCCC[Si](OCC)(OCC)OCC,inactive,–
NCCCN1CCOCC1,inactive,–
O=c1cc(-c2ccccc2)oc2cc(O)cc(O)c12,–,7.09 µM (active)
OCCOCCOCCOCCO,inactive,–
c1ccc2[nH]ccc2c1,inactive,–
CCN(CC)c1ccc(C(=C2C=CC(=[N+](CC)CC)C=C2)c2ccc(S(=O)(=O)O)cc2S(=O)(=O)[O-])cc1,inactive,–
O=C(O)CCCCCCCC(=O)O,inactive,–
CC(C)=CCC[C@](C)(O)[C@@H]1CC=C(C)CC1,inactive,–
CCCCCCCCCCCCCC(=O)O,inactive,–
O=C[C@@H](O)[C@H](O)[C@H](O)CO,inactive,–
c1ccc(CCCc2ccccn2)cc1,inactive,–
C=CC[N+](C)(C)CC=C,inactive,–
COc1ccc(O)cc1,inactive,–
C=O,inactive,–
CC1(C)C(=O)N(Br)C(=O)N1Cl,inactive,–
C=CCOc1nc(OCC=C)nc(OCC=C)n1,inactive,–
C[Si](O[Si](C)(C)C)O[Si](C)(C)C,inactive,–
CCCCCCCCCCCCCCCCCC(=O)OCC(CC)CCCC (configuration not stated),inactive,–
C=CC(C)(O)CCC=C(C)CCC=C(C)C (configuration not stated),inactive,–
CCCCOCCOCCOCCOCCO,inactive,–

# Molecular target: human Thyroid Receptor Alpha (TRa), THRA (gene 7067) (UniProt P10827)
# Sequence (P10827 whole entry, looked up): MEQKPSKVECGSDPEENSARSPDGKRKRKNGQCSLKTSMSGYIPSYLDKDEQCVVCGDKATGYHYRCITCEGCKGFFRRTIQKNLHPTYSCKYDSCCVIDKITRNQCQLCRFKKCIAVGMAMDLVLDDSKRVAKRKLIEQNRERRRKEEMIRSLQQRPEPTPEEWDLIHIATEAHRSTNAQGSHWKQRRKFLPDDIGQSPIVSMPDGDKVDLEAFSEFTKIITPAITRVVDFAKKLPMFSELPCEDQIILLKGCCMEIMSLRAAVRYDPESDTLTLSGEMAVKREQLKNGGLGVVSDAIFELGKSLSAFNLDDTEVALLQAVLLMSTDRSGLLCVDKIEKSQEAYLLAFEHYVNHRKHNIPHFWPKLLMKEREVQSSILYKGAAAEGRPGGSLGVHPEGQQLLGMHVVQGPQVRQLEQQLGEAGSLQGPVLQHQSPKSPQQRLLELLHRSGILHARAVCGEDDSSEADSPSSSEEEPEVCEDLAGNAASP
# Assay: NVS_NR_hTRa_Antagonist: NovaScreen (NVS) Nuclear Receptor Binding Assay for human Thyroid Receptor Alpha Antagonism (TRa) (AID 2283362);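 further: activity is loss of signal relative to DMSO baseline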
# Procedure, shortened: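 In this biochemical format, receptor protein is dosed with chemical and read after 1 hour via AlphaLISA. Decreases from the DMSO baseline indicate antagonist activity; screening used 25 uM in duplicate before concentration-response confirmation.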
SMILES,outcome,AC50
CCCCCCCCCCCCCCCC(=O)OC[C@H](O)[C@H]1OC(=O)C(O)=C1O,inactive,–
c1ccc2[nH]ccc2c1,inactive,–
CCN(CC)c1ccc(C(=C2C=CC(=[N+](CC)CC)C=C2)c2ccc(S(=O)(=O)O)cc2S(=O)(=O)[O-])cc1,–,8.03 µM (active)
COc1ccc(O)cc1,inactive,–

# Source: PubChem BioAssay (EPA / NIEHS)
